# Assay outcomes: PubChem, National Center for Advancing Translational Sciences (NCATS)
# Most compounds without a hit are left out; they make up all but 7.9% or so of the library.
# MCF10A rerep: induces DNA re-replication in MCF 10a normal breast cells | MCF 10A DNA re-replication, Hoechst nuclear intensity, 48 h | Potency, µM (top dose mostly 46.1 µM), inactives show at the top dose activity, positive = re-replication, hits mostly activators | 350,000 compounds, 2.9% hits | AID 624296; note: % of control where 0% means no effect; nearly all actives have a fitted effect of over 50% in size
# HT1080-NT tox: kills 2HG-producing HT-1080-NT fibrosarcoma cells; HT-1080-NT fibrosarcoma viability, CellTiter-Glo ATP luminescence, 48 h; Potency, µM (doses to about 46.1 µM), for inactives: at the top dose activity, negative = less viability, hits mostly cytotoxic; 360,000 compounds, 1.6% hits;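 note: NT is the 2HG producing partner of a matched IDH1 knockdown line; 0% = DMSO-treated cells and -100% = media-only wells without cells; nearly all actives have a fitted effect of over 55% in size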
#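 Toxicity toward the 2HG-producing NT line was scored as %Activity, normalised to DMSO and no-cell wells, from CellTiter-Glo luminescence after 48 hours' treatment.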
# KB-3-1 tox: KB-3-1 parental cell cytotoxicity; KB-3-1 viability, CellTiter-Glo ATP luminescence, 72 h; Potency, µM (doses to about 46.1 µM), usual class: cytotoxic; 400,000 compounds, 1.4% hits; AID 1347075; note: % is set by controls: 0 for no effect and ±100 for the full control effect; nearly all actives have a fitted effect of over 60% in size
#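 Using CellTiter-Glo luminescence, growth of non-resistant KB-3-1 adenocarcinoma cells is assessed 72 h after pin-tool compound addition at 37 °C. Normalized responses across the concentration series yield fitted curves.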
# HT1080 IDH1KD tx: toxicity to HT-1080 IDH1 knockdown cells (counter line) | Potency, µM (top dose mostly 46.1 µM), inactives show at the highest dose activity, negative = toxicity, most hits filed as cytotoxic | HT-1080 IDH1 knockdown viability, ATP luminescence, 48 h | AID 686971 | 360,000 compounds, 2% hits;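 note: 0% = DMSO wells and -100% = cell-free medium wells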
#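 HT-1080-IDH1KD cells (IDH1 knocked down), 750/well in RPMI with 5% FBS, treated with compound 48 h at 37 degrees C. Viability by CellTiter-Glo luminescence, normalised to DMSO and no-cell wells; concentration-response curves classed.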
# KB-V1 MDR tox: kills drug-selected multidrug resistant KB-V1 cells | Potency, µM (highest dose often 46.1 µM), usual class: cytotoxic | KB-V1 MDR cells viability, CellTiter-Glo, 72 h | 400,000 compounds, 3.4% hits | AID 1347076; note: % is set by controls: 0 for no effect and ±100 for the full control effect; nearly all actives have a fitted effect of over 60% in size
#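 Cells of the MDR subline KB-V1 are plated, dosed with compound at multiple concentrations, and incubated 72 h at 37 degrees C; CellTiter-Glo is then added and luminescence read after 10 min.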
# SW480 rereplic: induces DNA re-replication in SW480 colon adenocarcinoma cells | SW480 DNA re-replication, Hoechst DNA content imaging, 48 h | Potency, µM (highest dose often 46.1 µM), for inactives: at the top dose re-replication activation, hits mostly activators | 340,000 compounds, 1.8% hits | AID 624297; note: % of control where 0% means no effect; nearly all actives have a fitted effect of over 55% in size
#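 Image-based read-out: total Hoechst fluorescence of nuclei (405 nm excitation, 500-530 nm emission), with hits raising the fraction of high-intensity nuclei. SW480 colon cells incubated 48 hr with compounds at 37 C.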
# * = called active by the depositor; i = inactive; ? = inconclusive; . = no result given; [ ] = dose if it differs, or a comment. Calls come from the whole dose curve; as a rule, active = well fitted curve in the direction sought with a large enough effect; inconclusive = small, poorly fitted or top-dose-only effect, or another doubt; inactive = no such curve, though single readings can be large; an effect the other way counts as inactive or inconclusive. Potency is the fitted concentration of half-maximal effect.
SMILES,MCF10A rerep,HT1080-NT tox,KB-3-1 tox,HT1080 IDH1KD tx,KB-V1 MDR tox,SW480 rereplic
COc1ccc(Cc2nnc(NC(=O)c3ccccc3)s2)cc1OC,-1%,6%,i,-10%,i,-5%
CN(C)c1ccc(/C=C/c2ccnc3ccc([N+](=O)[O-])cc23)cc1,.,.,i,.,i,.
CCCC1=NN(c2ccc([N+](=O)[O-])cc2)C(=O)/C1=C/N(C)C,25%,-1%,i,5%,i,-1%
CC1(C)SC(=S)N(Cc2ccc3c(c2)OCO3)C1N(O)C(=O)NC1CCCCC1 (configuration not stated),0%,-2%,?,0%[9.24 µM],15µM*,6%
Cc1cc(C)n(-c2nc3ccccc3nc2N2CCCCCC2)n1,14%,7%,i,11%,i,4%
O=C(Nc1c(C(=O)NCc2ccco2)cnn1-c1ccccc1)c1cccc(F)c1,0%,-1%,i,3%,9.2µM*,-2%
CC1=Nc2cc(C(=O)O)ccc2Sc2c(C)ccc(C)c21,17%,-4%,i,-27%,i,-2%
COC(=O)c1cc(=O)n(Cc2ccc(OC)c(OC)c2)c(=Nc2ccc(F)cc2)s1,?,?,21µM*,-16%,?,2%
COC(=O)c1ccc(CSc2nnc(Nc3ccccc3OC)s2)o1,9.2µM*,?,i,-11%,i,17%
COc1ccc(-c2n[nH]c(C)c2-c2cscn2)c(O)c1,5%,2%,i,-2%,i,1%
CN(C)c1nc2ccccc2c(N)c1-c1ccccc1,?,?,i,?,?,3%
O=C(O)CCCCCN1C(=O)/C(=C/c2cn(-c3ccccc3)nc2-c2cccs2)SC1=S,26%,?,i,?,i,?
COc1cc(C(=O)NCc2ccc(C)cc2)ccc1OCc1c(C)noc1C,1%,3%,i,-3%,i,0%
O=S1(=O)CCN(Cc2cccnc2)CC1,.,-2%,i,2%,i,.
O=C(Cc1c(F)cccc1Cl)OCN1C(=O)c2ccccc2C1=O,-1%,15%,i,15%,i,2%
C#CCSc1nccc(-c2nn(-c3ccc(C)cc3)ccc2=O)n1,?,-8%,i,-23%,?,35%
CC(C)[C@@H]1CC[C@@H](C)C[C@H]1OC(=O)C[n+]1cc(-c2ccc(Cl)cc2)n2c1CCCCC2,?,6.5µM*,?,7.3µM*,i,?
CCOC(=O)CNC(c1ccccc1)c1cc(Br)ccc1NC(=O)OCC (configuration not stated),19%,4%,i,1%,i,3%
CC(=O)N1CCOc2ccc(S(=O)(=O)N3CCC(C(=O)NCc4ccccc4)CC3)cc21,?,-2%,i,0%,i,-5%
Cc1ccc(C)c(N2CCN(C(=O)c3cc4c(C)nc5ccccc5c4o3)CC2)c1,21µM*,3%,i,-1%,i,-9%
CC(=O)Nc1ccc(/C=C2\CCc3ccccc3C2=O)cc1,-13%,23µM*,i,?,?,-2%
Cc1cccc(Nc2nc(N3CCCC3)nc(N3CCCC3)n2)c1,21µM*,9%,i,7%,9.2µM*,?
CN1CCN(c2ccccc2NC(=O)c2c(F)cccc2F)CC1,-4%,-7%,i,-5%,i,-3%
CC(C)n1c(O)c(N=NC(=O)Cn2ccc(C(F)(F)F)n2)c2ccccc21,?,-2%,?,11%,8.2µM*,-30%
CCOC(=O)N1CCN(c2ccc(S(=O)(=O)N(Cc3ccccc3)Cc3ccccc3)cn2)CC1,-7%,-5%,i,-7%,5.8µM*,2%
SMILES,MCF10A rerep,HT1080-NT tox,KB-3-1 tox,HT1080 IDH1KD tx,KB-V1 MDR tox,SW480 rereplic
COc1cc2c(cc1NC(=O)CSc1cccc[n+]1[O-])oc1ccccc12,15%,4%,?,3%,12µM*,-7%
CN(C)c1ccc(-c2nn3c(-c4cc(-c5ccccc5)n[nH]4)nnc3s2)cc1,.,.,?,.,i,.
O=C(Nc1ccc(CN2CCOCC2)cc1)c1ccc(Cl)cc1,14%,0%,?,-13%,9.2µM*,-10%
CCCCCC(=O)Nc1cc(S(=O)(=O)N2CCOCC2)ccc1N1CCN(C)CC1,1%,-3%,i,-2%,i,4%
Fc1ccc(N/N=C/c2ccncc2)c(F)c1,2%,-20%,i,27%,?,-7%
CCN(CC)S(=O)(=O)c1cc(NC(=O)Cn2cnc3ccccc3c2=O)ccc1C,9%,1%,i,-10%,i,15%
Cc1cc(NC(=O)CCS(=O)(=O)c2nc(-c3ccccc3)cc(C(F)(F)F)n2)no1,5.2µM*,?,?,-14%[9.24 µM],i,?
Cc1cc(C)c(Cc2c(C)nc3c(C(=O)NCc4ccco4)cnn3c2C)c(C)c1,?,-1%,21µM*,-5%,2.9µM*,-3%
Cc1ccc(CNC(=O)Nc2ccccc2)n1C,-4%,1%,i,1%,i,11%
COc1ccc(OC)c2[nH]c(=O)c(CCNC(=O)c3ccc(S(=O)(=O)N4CCCC4)cc3)cc12,?,-3%,i,5%,18µM*,0%
COc1ccccc1S(=O)(=O)N(C)C[C@@H]1OCc2cnnn2CCCC(=O)N([C@H](C)CO)C[C@@H]1C,.,-3%,i,-3%,i,.
Nn1c(Cc2cccc3ccccc23)nnc1SCc1c(F)cccc1Cl,18%,2%,i,0%,?,3%
CCC(c1nnnn1C(C)(C)C)N(Cc1ccco1)Cc1cc2cccc(C)c2[nH]c1=O (configuration not stated),9%,0%,i,-5%,23µM*,2%
CNc1nc2c(c(=O)n(C)c(=O)n2C)n1CCCc1ccccc1,12%,-6%,?,-25%,8.2µM*,-3%
